40 molecules from PubChem BioAssay (NCATS) can be followed below.

Records with an inconclusive call do not appear. Entries that show only a call come without a potency. Active and inactive are the calls of the source. Calls come from the whole dose curve; as a rule, active = well fitted curve in the direction sought with a large enough effect in the signal ratio, with a control signal flat (not every such curve was filed as active); inconclusive = small, poorly fitted or top-dose-only effect, or effect the other way, or a change in a side signal; inactive = no such curve, though single readings can be large or run the other way; the % refers to the signal ratio.
Potency is the fitted concentration of half-maximal effect.

Chain of Tyrosine-protein phosphatase non-receptor type substrate 1 (Homo sapiens) + Leukocyte surface antigen CD47 (Homo sapiens) (P78324 whole entry, looked up, the tested form may be a part): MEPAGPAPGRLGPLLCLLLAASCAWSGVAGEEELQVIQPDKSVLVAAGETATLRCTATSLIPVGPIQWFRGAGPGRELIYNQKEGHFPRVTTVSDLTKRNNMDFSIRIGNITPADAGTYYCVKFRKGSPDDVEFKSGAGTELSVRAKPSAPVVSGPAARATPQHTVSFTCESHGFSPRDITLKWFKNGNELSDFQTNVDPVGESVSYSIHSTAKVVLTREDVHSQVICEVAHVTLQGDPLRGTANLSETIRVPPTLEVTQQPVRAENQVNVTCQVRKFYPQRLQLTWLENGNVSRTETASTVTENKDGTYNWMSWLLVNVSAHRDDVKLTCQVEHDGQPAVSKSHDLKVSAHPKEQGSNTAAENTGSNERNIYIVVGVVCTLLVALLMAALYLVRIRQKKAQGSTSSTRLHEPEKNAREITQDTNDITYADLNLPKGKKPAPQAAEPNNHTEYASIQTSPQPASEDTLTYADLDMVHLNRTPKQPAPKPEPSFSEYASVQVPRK
Chain of Tyrosine-protein phosphatase non-receptor type substrate 1 (Homo sapiens) + Leukocyte surface antigen CD47 (Homo sapiens) (Q08722 whole entry, looked up, the tested form may be a part): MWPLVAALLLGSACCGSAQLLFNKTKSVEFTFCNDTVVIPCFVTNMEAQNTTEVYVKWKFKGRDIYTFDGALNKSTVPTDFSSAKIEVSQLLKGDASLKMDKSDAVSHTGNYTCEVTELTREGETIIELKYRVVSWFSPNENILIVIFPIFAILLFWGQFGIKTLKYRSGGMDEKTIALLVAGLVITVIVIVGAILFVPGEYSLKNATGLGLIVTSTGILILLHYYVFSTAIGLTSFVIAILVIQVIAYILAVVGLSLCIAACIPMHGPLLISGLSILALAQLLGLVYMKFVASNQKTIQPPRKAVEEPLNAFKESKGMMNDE

The assay concerns the target Tyrosine-protein phosphatase non-receptor type substrate 1 (Homo sapiens) + Leukocyte surface antigen CD47 (Homo sapiens) (UniProt P78324+Q08722). Nature of the assay: CD47-SIRPalpha protein protein interaction - LANCE assay qHTS validation (AID 1347057). The settings on record: Recombinant CD47-His / biotin-SIRPalpha, TR-FRET ratio; series mostly up to 38.3 µM. The text has this: SIRPalpha is a myeloid cell expressed immunomodulatory receptor that binds the tumor expressed immune checkpoint CD47. Therapeutic disruption of this interaction leads to immune-mediated tumor rejection. This assay was used to quantitate CD47-SIRPalpha binding biochemically and evaluate chemical libraries for novel CD47-SIRPalpha inhibitors. To recapitulate the biological interaction of CD47 and SIRPalpha, we designed expression constructs to produce their recombinant, soluble, extracellular interaction domains. CD47 was produced with an N-terminal 6His tag. SIRPalpha was produced with an N-terminal Avi-Tag for site-specific biotin incorporation. The CD47-SIRPalpha interaction was measured by TR-FRET using affinity tag linked reagents (anti-6His-Eu donor and streptavidin-APC acceptor). SIRPalpha without biotin incorporation was used as a positive control inhibitor.
PROTOCOL TABLE (as described by Miller, T. et al. 2019)
SEQUENCE No. (e.g., 1, 2, 3, etc.); […] (e.g., Cells, Incubation, Reagent, etc.); VALUE and DESCRIPTION.
1a. Reagent. 3 uL CD47-His (12.5 nM) and Anti-His Eu Donor reagent (3 nM) added to respective wells in Assay buffer; white/solid bottom high base, med bind 1536-well plates (Greiner 789075)
1b. Reagent. 2 uL Assay buffer negative control for background fluorescence
2. Reagent. 23 nL library compounds (7-pt, 1:4 intraplate titration series) or DMSO control transferred by Pin Tool
3. Centrifuge. Centrifuge plate for 30 s at 1000 RPM
4. Incubation.#Incubate reagents at room temperature for 30 min, protected from light
5. Reagent. 2 uL SIRPalpha-biotin (100 nM) in Assay buffer
6. Incubation.#Incubate reagents at room temperature for 30 min, protected from light
7. Reagent. 1 uL SAV-APC (26 nM) acceptor reagent added to respective wells
8. Centrifuge. Centrifuge plate for 30 s at 1000 RPM
9. Incubation. Incubate reagents at room temperature for 30 min, protected from light
10. Detector. Measure Top TR-FRET on EnVision (Eu/APC filter set); calculate ratio Ch1/Ch2
1. Assay buffer composition.#Phosphate buffered saline (PBS; 10 mM Phosphate, 137 mM NaCl, and 2.7 mM KCl; pH 7.4), 0.05% IGEPAL CA-630
2. 23nL of […] library compounds (7 plates) or DMSO vehicle control transferred to 9 Greiner white/solid bottom high base, TC plates in 7 interplate 1:5 titrations (see Yasgar, A. et al. 2008) with Pintool. Two of the 9 plates are DMSO-only in compound field at beginning and end of compound library-treated plates.
10. Detector settings#Mirror = LANCE/DELFIA Dual Enh; Ex. Filter = UV2[TRF] 320; Em. Filter = APC 665; 2nd Em. Filter = Europium 615; Measurement h = 6.5; Ex. light (%) = 100; Delay = 60 us; Window t = 100 us; No. Seq. windows = 1; Time between flashes = 2000us; No. of flashes = 100; No. of flashes for 2nd detector = 100; Calculation: "Ratio Ch1/Ch2"
A general note: Time-resolved FRET reads energy transfer from a long-lived donor to a nearby acceptor.
Consider `N#Cc1cc2nc(O)c(O)nc2cc1[N+](=O)[O-]`, for which the Potency entry is “inactive”. As for `COc1ccc2c(c1)c(CC(=O)O)c(C)n2Cc1ccc(Cl)cc1`, the entry is “inactive”; as for `NC(Cc1cccc(-c2ccccc2CP(=O)(O)O)c1)C(=O)O` (stereo not given), “inactive”. The same measure for `CCCCCCCCCCC(C)(C)C(=O)Nc1c(OC)cc(OC)cc1OC`: “inactive”. On to `CCCCCCN(CCCCCC)C(=O)Cc1c(-c2ccc(F)cc2)[nH]c2ccccc12`, for which the Potency entry was “inactive”.

As for `CC(=O)NNC(=O)N1Cc2ccccc2Oc2ccc(Cl)cc21`, the Potency result is “inactive”.

As for `NCCCNCCCCNCCCN`, the Potency result was “inactive”. Turning to `NC1C=CC=C(C(=O)O)C1` (stereo not given), the Potency result is “inactive”. As for `CNc1cc(NS(=O)(=O)c2ccc(N)cc2)nc(NC)n1`, the entry is “inactive”. As for `CCc1ccc2c(-c3cccc(Cl)c3)nc(=O)n(CC)c2n1`, the Potency entry was “inactive”. As for `CC(C)(CO)Cc1cc(C(C)(C)C)c(O)c(C(C)(C)C)c1`, the Potency result was “inactive”. For `CCCCCCCCCCCCCCSCC(=O)O`, the Potency result was “inactive”. As for `COc1cc([C@@H]2c3cc4c(cc3[C@H](O)C3COC(=O)[C@@H]32)OCO4)cc(OC)c1OC` (stereo not given in full), the entry is “inactive”. With `CC(N)=NCCCC[C@@H](N)C(=O)O`, the Potency result is “inactive”.

In the case of `CCCCCCCC/C=C\CCCCCCCC(=O)NCCc1ccc(O)c(O)c1`, the Potency result is “inactive”. With `O=C1Cc2c([nH]c3ccc(Br)cc23)-c2ccccc2N1`, the Potency entry was “inactive”.

In the case of `NC[C@@H]1O[C@H](c2ccccc2)Cc2c1ccc(O)c2O`, the Potency entry was “inactive”.

For `O=c1[nH]c2cc(Cl)ccc2c(O)c1-c1ccc(Oc2ccccc2)cc1`, the Potency result is “inactive”.

With `N=C(N)SCCc1cnc[nH]1`, the Potency entry was “inactive”.

With `c1ccc2c(c1)CCC[C@H]2Nc1nc2ccccc2[nH]1`, the Potency result is “inactive”. Regarding `COc1cc(/C=C(\C#N)C(=O)Nc2nnc(C(F)(F)F)s2)ccc1OCc1ccc(C(F)(F)F)cc1C(F)(F)F`, the Potency result was “inactive”. The same measure for `NC1(C(=O)O)CCCCC1`: “inactive”; for `Clc1nccc2c1ccc1ccccc12`: “inactive”. As for `Cc1nc(N=Nc2ccc(S(=O)(=O)O)cc2S(=O)(=O)O)c(COP(=O)(O)O)c(C=O)c1O`, the entry is “inactive”. As for `Cc1cccc(C2CN(C)CCc3c2cc(O)c(O)c3Cl)c1` (stereo not given), the entry is “inactive”. For `Nc1ccc(CCNc2ncnc3c2ncn3C2OC(CO)C(O)C2O)cc1` (stereo not given), the Potency result is “inactive”. As for `COC1(C2=NCCN2)COc2ccccc2O1` (stereo not given), the entry is “inactive”. Consider `C[C@H](O)C(=O)C1=Nc2c(nc(N)[nH]c2=O)NC1`, for which the Potency result is “inactive”.

Regarding `N=C(N)SCCN`, the Potency result is “inactive”.

`CC(/C=C/c1cccc(Oc2ccc(F)cc2)c1)N(O)C(N)=O` (stereo not given): the Potency entry was “inactive”. In the case of `O=C(O)C1=CC(=C(c2ccc(O)c(C(=O)O)c2)c2ccc(O)c(C(=O)O)c2)C=CC1=O`, the Potency is 11.7 µM (active).

On to `N[C@@H](CCC(=O)N[C@H](CSN=O)C(=O)NCC(=O)O)C(=O)O`, for which the Potency entry is “inactive”. Take `CCCCCCCCCCC/C=C\C(C)(C)/C=C\CCCC(=O)O`: the Potency entry was “inactive”. As for `O=C(O)/C=C/c1cnc[nH]1`, the entry is “inactive”; as for `O=c1[nH]ccc2c(O)cccc12`, “inactive”; as for `N=C(N)c1ccccc1`, “inactive”. As for `CCOC(=O)C12CC1/C(=N/O)c1ccccc1O2` (stereo not given), the entry is “inactive”.

With `c1ccc(C2CN3CCSC3=N2)cc1` (stereo not given), the Potency result is “inactive”. The same measure for `N=C(N)c1ccc(OCCCCCOc2ccc(C(=N)N)cc2)cc1` (tested in a mixture with another compound): “inactive”; for `CN1Cc2sccc2C(c2ccc(O)c(O)c2)C1` (stereo not given): “inactive”.
